About 79,000 compounds went through this panel and 15% of them were active in at least one assay; those are over-represented in the sample as a whole. Unmarked numbers belong to inactive results. Active and inactive are the calls of the source. No stated cut-off is given here; in the data, active means growth inhibition above about 70%; inactive means the rest.

The values below come from PubChem BioAssay (NCI).

Assay [1] in a line: NCI Yeast Anticancer Drug Screen. Data for the rad50 strain (AID 155).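 Further: 0% = growth of vehicle-only cultures of the same strain.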 The note with it: S. cerevisiae rad50 strain growth inhibition, active compounds read high. In a few lines: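 A DNA repair-deficient yeast mutant serves as the test organism; compound-induced growth inhibition is calculated against vehicle-treated cells.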
Assay [2] in a line: NCI Yeast Anticancer Drug Screen. Data for the mec2-1 strain (AID 157). The note with it: S. cerevisiae mec2-1 strain, active compounds read high. In a few lines: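 Strain: mec2-1 (DNA repair/cell cycle alteration). Compound exposure, then growth measured; inhibition expressed relative to vehicle.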
The nature of assay [3]: NCI Yeast Anticancer Drug Screen. Data for the sgs1 mgt1 strain (AID 161).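 Further: 0% = growth of cultures given vehicle only.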 The note with it: S. cerevisiae sgs1 mgt1 strain, active compounds read high. In a few lines: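 Mutant yeast exposed to compound; growth scored against vehicle-only wells.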
Assay [4] is described as follows: NCI Yeast Anticancer Drug Screen. Data for the cln2 rad14 strain (AID 165).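 Further: 0% = growth equal to vehicle treated cultures.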 Particulars: S. cerevisiae cln2 rad14 strain, active compounds read high. In a few lines: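 Compounds are applied to the cln2 rad14 yeast strain, and growth is then compared with that of vehicle-treated cultures to give inhibition.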
Assay [5] in a line: NCI Yeast Anticancer Drug Screen. Data for the bub3 strain (AID 167). Particulars: S. cerevisiae bub3 mutant strain, active compounds read high. Summed up:
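Inhibition values come from growth of compound-treated mutant yeast normalised to vehicle-treated controls.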

The nature of assay [6]: NCI Yeast Anticancer Drug Screen. Data for the mlh1 rad18 strain (AID 175). Particulars: S. cerevisiae mlh1 rad18 strain growth inhibition, active compounds read high. Summed up:
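Read-out is yeast growth inhibition, calculated against vehicle-only controls. The compound was applied to a strain engineered with DNA damage repair alterations.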

[7] abbreviates: at 5.0 µM (retest, dose inferred, filed as 0.5).
The mark [8] stands for this setting: at 50.0 µM (retest, dose inferred, filed as 5.0).

In the case of `[O-][n+]1c(-c2ccccc2)c(Cl)c(-c2ccccc2)n1O`, the growth inhibition in assay [1] (setting [7]) was 4%; in assay [1] (setting [8]) it was 75% (active); in assay [1] (at 50.0 µM) it was 86.3% (active); in assay [2] (setting [7]) it was 0%; in assay [2] (setting [8]), 94% (active); in assay [2] (at 50.0 µM) it was 97% (active). The growth inhibition in assay [3] (setting [7]) was 4%; in assay [3] (setting [8]) it was 92% (active); in assay [3] (at 50.0 µM), 97.6% (active); in assay [4] (setting [7]), 0%; in assay [4] (setting [8]) it was 53%; in assay [4] (at 50.0 µM), 92.7% (active). In addition, the growth inhibition in assay [5] (setting [7]) was 8%; in assay [5] (setting [8]), 96% (active); in assay [5] (at 50.0 µM), 97.8% (active); in assay [6] (setting [7]), 4%; in assay [6] (setting [8]), 95% (active); in assay [6] (at 50.0 µM) it was 97.5% (active).

For `CC(C)(C)NCc1cc(C(C)(C)C)cc(-c2ccc(Cl)cc2)c1O`, the growth inhibition in assay [1] (setting [7]) was 26%; in assay [1] (setting [8]), 92% (active); in assay [1] (at 50.0 µM) it was 84.8% (active); in assay [2] (setting [7]), 13%; in assay [2] (setting [8]), 91% (active); in assay [2] (at 50.0 µM), 88.4% (active). In addition, the growth inhibition was 7% in assay [3] (setting [7]); 88% (active) in assay [3] (setting [8]); 86.5% (active) in assay [3] (at 50.0 µM); 44% in assay [4] (setting [7]); 55% in assay [4] (setting [8]); 76.8% (active) in assay [4] (at 50.0 µM). The growth inhibition was 12% in assay [5] (setting [7]); 91% (active) in assay [5] (setting [8]); 83.9% (active) in assay [5] (at 50.0 µM); 25% in assay [6] (setting [7]); 93% (active) in assay [6] (setting [8]); 84.6% (active) in assay [6] (at 50.0 µM).

Take `O=C(N/C(=C\c1ccc(/C=C(\NC(=O)c2ccccc2)c2nc3ccccc3s2)cc1)c1nc2ccccc2s1)c1ccccc1`: the growth inhibition in assay [1] (setting [7]) was 57%; in assay [1] (setting [8]), 57%; in assay [1] (at 50.0 µM) it was 85.1% (active); in assay [2] (setting [7]), 32%; in assay [2] (setting [8]), 32%; in assay [2] (at 50.0 µM), 87.5% (active). For the same molecule, the growth inhibition in assay [3] (setting [7]) is 42%; in assay [3] (setting [8]) it was 42%; in assay [3] (at 50.0 µM), 85.6% (active); in assay [4] (setting [7]), 38%; in assay [4] (setting [8]), 38%; in assay [4] (at 50.0 µM), 84.7% (active). Also, the growth inhibition in assay [5] (setting [7]) was 60%; in assay [5] (setting [8]), 60%; in assay [5] (at 50.0 µM), 85.5% (active); in assay [6] (setting [7]) it was 28%; in assay [6] (setting [8]) it was 28%; in assay [6] (at 50.0 µM), 83.8% (active).

`CCOc1cnn(-c2ccccc2)c(=O)c1SCc1ccc(Cl)c(Cl)c1`: the growth inhibition in assay [1] (setting [7]) was -4%; in assay [1] (setting [8]), 27%; in assay [1] (at 50.0 µM) it was 37.5%; in assay [2] (setting [7]) it was -3%; in assay [2] (setting [8]) it was 56%; in assay [2] (at 50.0 µM), 8.95%. Moreover, the growth inhibition in assay [3] (setting [7]) was 2%; in assay [3] (setting [8]), 73% (active); in assay [3] (at 50.0 µM) it was 65.8%; in assay [4] (setting [7]) it was -11%; in assay [4] (setting [8]), 44%; in assay [4] (at 50.0 µM), 53.1%. The growth inhibition in assay [5] (setting [7]) was 4%; in assay [5] (setting [8]), 82% (active); in assay [5] (at 50.0 µM), 40.3%; in assay [6] (setting [7]) it was -4%; in assay [6] (setting [8]), 56%; in assay [6] (at 50.0 µM) it was 32.4%.

Take `CCCCCCCCN(CCCCCCCC)Cc1ccc(Br)cc1`: the growth inhibition in assay [1] (setting [7]) was 98% (active); in assay [1] (setting [8]) it was 99% (active); in assay [1] (at 50.0 µM) it was 99.2% (active); in assay [2] (setting [7]), 96% (active); in assay [2] (setting [8]), 100% (active); in assay [2] (at 50.0 µM) it was 99.5% (active). Also, the growth inhibition in assay [3] (setting [7]) is 99% (active); in assay [3] (setting [8]) it was 99% (active); in assay [3] (at 50.0 µM), 99.5% (active); in assay [4] (setting [7]) it was 97% (active); in assay [4] (setting [8]), 99% (active); in assay [4] (at 50.0 µM), 99% (active). The growth inhibition in assay [5] (setting [7]) is 96% (active); in assay [5] (setting [8]), 99% (active); in assay [5] (at 50.0 µM) it was 99.2% (active); in assay [6] (setting [7]) it was 97% (active); in assay [6] (setting [8]), 99% (active); in assay [6] (at 50.0 µM) it was 99.5% (active).

Take `NC(N)=Nc1ccc(C(=O)Oc2c(Cl)cc([N+](=O)[O-])cc2Cl)cc1`: the growth inhibition in assay [1] (setting [7]) is -30%; in assay [1] (setting [8]) it was 46%; in assay [1] (at 50.0 µM) it was 48%; in assay [2] (setting [7]) it was -6%; in assay [2] (setting [8]) it was 28%; in assay [2] (at 50.0 µM), 30.2%. Besides, the growth inhibition is 4% in assay [3] (setting [7]); 65% in assay [3] (setting [8]); 71.1% (active) in assay [3] (at 50.0 µM); -9% in assay [4] (setting [7]); 32% in assay [4] (setting [8]); 21.9% in assay [4] (at 50.0 µM). In addition, the growth inhibition in assay [5] (setting [7]) was -6%; in assay [5] (setting [8]), 40%; in assay [5] (at 50.0 µM), 25.9%; in assay [6] (setting [7]) it was 12%; in assay [6] (setting [8]), 56%; in assay [6] (at 50.0 µM), 32.9%.

Consider `O=C(COc1ccccc1)Oc1c(Cl)c(Cl)c(Cl)c(Cl)c1Cl`, for which the growth inhibition in assay [1] (setting [7]) is 23%; in assay [1] (setting [8]) it was 94% (active); in assay [1] (at 50.0 µM), 94% (active); in assay [2] (setting [7]), 28%; in assay [2] (setting [8]), 97% (active); in assay [2] (at 50.0 µM), 98% (active). The growth inhibition in assay [3] (setting [7]) was 34%; in assay [3] (setting [8]), 98% (active); in assay [3] (at 50.0 µM) it was 96% (active); in assay [4] (setting [7]), 10%; in assay [4] (setting [8]), 97% (active); in assay [4] (at 50.0 µM), 96% (active). For the same molecule, the growth inhibition is 11% in assay [5] (setting [7]); 96% (active) in assay [5] (setting [8]); 98.3% (active) in assay [5] (at 50.0 µM); 23% in assay [6] (setting [7]); 97% (active) in assay [6] (setting [8]); 97.5% (active) in assay [6] (at 50.0 µM).

Consider `Cc1n[n+]([O-])c(C)cc1[N+](=O)[O-]`, for which the growth inhibition in assay [1] (setting [7]) was 0%; in assay [1] (setting [8]) it was 50%; in assay [1] (at 50.0 µM) it was 93.7% (active); in assay [2] (setting [7]), 4%; in assay [2] (setting [8]) it was 32%; in assay [2] (at 50.0 µM) it was 44.6%. The growth inhibition in assay [3] (setting [7]) was 17%; in assay [3] (setting [8]) it was 87% (active); in assay [3] (at 50.0 µM), 85.6% (active); in assay [4] (setting [7]), -5%; in assay [4] (setting [8]) it was 42%; in assay [4] (at 50.0 µM) it was 76.5% (active). Also, the growth inhibition in assay [5] (setting [7]) is -8%; in assay [5] (setting [8]) it was 16%; in assay [5] (at 50.0 µM), 65%; in assay [6] (setting [7]), 58%; in assay [6] (setting [8]) it was 94% (active); in assay [6] (at 50.0 µM) it was 92.2% (active).

As for `C/C(=N\NC(=S)N1CCCC1)c1nc2ncccc2[nH]1`, the growth inhibition in assay [1] (setting [7]) was -20%; in assay [1] (setting [8]) it was 97% (active); in assay [1] (at 50.0 µM) it was 85.9% (active); in assay [2] (setting [7]), -3%; in assay [2] (setting [8]), 94% (active); in assay [2] (at 50.0 µM) it was 84.8% (active). For the same molecule, the growth inhibition in assay [3] (setting [7]) was -2%; in assay [3] (setting [8]), 95% (active); in assay [3] (at 50.0 µM), 83.2% (active); in assay [4] (setting [7]), -38%; in assay [4] (setting [8]) it was 97% (active); in assay [4] (at 50.0 µM), 81.7% (active). Further, the growth inhibition in assay [5] (setting [7]) was -40%; in assay [5] (setting [8]), 98% (active); in assay [5] (at 50.0 µM), 87% (active); in assay [6] (setting [7]) it was 12%; in assay [6] (setting [8]), 97% (active); in assay [6] (at 50.0 µM), 82% (active).
